Screening results as filed in PubChem BioAssay.
VP16 counter = Gal4-VP16 reporter inhibition counter-screen | Potency, µM (top dose mostly 53.6 µM), usual class: inhibitors | AID 2546 | 310,000 compounds, 3.5% hits | Drosophila S2 Gal4-VP16 UAS-luciferase, luminescence, 20 h;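 further: Gal4-VP16 expression switched on by copper sulfate through the metallothionein promoter; nearly all actives have a fitted effect of over 50% in size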
rTrxR1 inhibitor = inhibitors of rat thioredoxin reductase 1. O89049. recombinant rTrxR1, NADPH fluorescence consumption, selenite substrate. Potency, µM (highest dose often 114 µM), hits mostly inhibitors. 390,000 compounds, 1% hits. AID 588453; further: nearly all actives have a fitted effect of over 65% in size
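Rat TrxR1 (90 nM in the dispensed reagent) was pre-reduced with 400 uM NADPH for 5 min at room temperature, then incubated with compound for 15 min. After 400 uM selenite was added, NADPH fluorescence (Ex 340/Em 450 nm) was followed for 8 min.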
RORg inh = blocks mouse ROR gamma transcriptional activity | AID 2551 | 310,000 compounds, 5.4% hits | Drosophila S2 Gal4-RORgamma UAS-luciferase reporter, 20 h | Potency, µM (series often up to 53.6 µM), most hits filed as inhibitors; further: nearly all actives have a fitted effect of over 60% in size
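ROR gamma transcriptional activity was tracked as Gal4-UAS luciferase output in stably transfected Drosophila Schneider cells, with compound added 1 hr before 700 uM copper sulfate induction and a 20 hr ambient-temperature incubation.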
TrxR1 substrate = is turned over as a substrate by rat TrxR1 | O89049 | purified TrxR1 substrate turnover, NADPH consumption readout | Potency, µM (doses to about 114 µM) | 390,000 compounds, 0.01% hits | AID 588456; further: nearly all actives have a fitted effect of over 50% in size
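Rat TrxR1, dispensed at 90 nM, was prereduced with 400 uM NADPH (final) for 5 min at ~22 deg C, then incubated with compound 15 min before 400 uM selenite. A first-read NADPH fluorescence drop versus no-compound background flagged substrates.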
GALK inh = inhibitors of human galactokinase; P51570; Purified GALK, Kinase-Glo residual ATP luminescence; Potency, µM (series often up to 57.5 µM), actives largely listed as inhibitors; 270,000 compounds, 0.007% hits; AID 1868
Target sequence (P51570 whole entry, looked up): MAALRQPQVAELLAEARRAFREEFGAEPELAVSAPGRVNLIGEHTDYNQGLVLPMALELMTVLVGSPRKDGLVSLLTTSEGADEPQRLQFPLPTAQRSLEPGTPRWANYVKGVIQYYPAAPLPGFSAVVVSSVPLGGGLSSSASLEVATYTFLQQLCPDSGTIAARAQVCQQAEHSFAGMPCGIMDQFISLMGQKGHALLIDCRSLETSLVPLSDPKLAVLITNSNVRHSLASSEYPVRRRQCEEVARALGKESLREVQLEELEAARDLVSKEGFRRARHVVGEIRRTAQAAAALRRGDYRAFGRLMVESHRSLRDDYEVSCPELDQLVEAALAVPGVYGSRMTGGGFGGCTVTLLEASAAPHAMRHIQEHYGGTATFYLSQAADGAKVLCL
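Compounds were pin-transferred into ATP buffer (35 uM final), then GALK plus galactose (5 nM, 100 uM final) was added. After 1 h at room temperature, Kinase-Glo Plus was added and luminescence read after 10 min.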
Coupling enz = counter-screen for Giardia aldolase inhibitors: coupling enzyme system; coupling enzyme system counterscreen, AmpLite Red fluorescence; AID 2472; 290,000 compounds, 0.67% hits; activity change, negative = inhibition, % at 58.2 µM, hits read low; in the data active means activity change below about -30%
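Coupling enzymes only (glyceraldehyde-3-phosphate) + compound, at 57.5 uM final, 10 min RT; add substrate/coupling/AmpLite Red mix, 20 min RT; fluorescence ex 525/em 598 nm. Actives flag coupling-system interference.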
Numbers stand for hits; 0 = inactive; ? = inconclusive; - = no result shown; [ ] = another dose, or the depositor's remark. This is a sample that favours compounds with a hit; in the whole collection about 5.9% have one here. Unless noted, the call rests on the fitted dose curve; in most records, active means well fitted curve in the direction sought with a large enough effect; inconclusive means small, poorly fitted or top-dose-only effect, or another doubt; inactive means no such curve, though single readings can be large; an effect the other way counts as inactive or inconclusive.

SMILES	VP16 counter	rTrxR1 inhibitor	RORg inh	TrxR1 substrate	GALK inh	Coupling enz
COC(=O)C1=C(C)N(c2ccccc2)C(=S)NC1c1ccccc1C(F)(F)F (stereo not given)	?	0	3.2µM	0	0	0
CCc1cc(=O)oc2cc3occ(-c4ccc(OC)c(F)c4)c3cc12	12.6µM	0	?	0	0	0
Cc1cc(N2CCCC2=O)cc(C)c1S(=O)(=O)NCCOc1ccc(C(C)(C)C)cc1	3.2µM	0	?	0	0	0
COc1ccc(NC(=O)NC2(C(=O)N3CCCC3)CCCCC2)cc1	0	0	0	0	0	0
O=C(Cc1c[nH]c2ccccc12)NCc1ccncc1	0	0	0	0	0	-
C1=CC2c3ccccc3NC(c3ccncc3)C2C1 (stereo not given)	0	7.94µM	?	0	0	-41.4
CCC1OC(=O)C(C)[C@@H](O[C@H]2C[C@@](C)(OC)C(O)C(C)O2)C(C)[C@@H](O[C@@H]2OC(C)CC(N(C)C)C2O)[C@@](C)(O)CC(C)C(=O)[C@@H](C)C(O)[C@]1(C)O (stereo not given in full)	?	-	0	-	-	0
Cc1cccc(NC(=O)CSc2ccc(-c3ccco3)nn2)c1C	0	13µM	0	0	0	0
C/C(=N/NC(=O)c1cccs1)c1c(C)[nH]n(-c2nc3ccccc3s2)c1=O	2µM	0	1.4µM	0	-	0
Cc1ccc(S(=O)(=O)Nc2ccncc2)c(C)c1N(C)S(=O)(=O)c1ccc(Cl)cc1	0	0	0[10 µM]	0	0	0
O=C(O)c1ccc(NS(=O)(=O)c2ccc(Cl)c(Cl)c2)cc1O	0	0	0	0	0	0
COc1ccc(-c2cc3ccccc3n2CC(O)CNC(CO)(CO)CO)cc1 (stereo not given)	0	0	0	0	0	0
Nc1nonc1-n1nnc(C(=O)N/N=C/c2ccc(F)cc2)c1-c1ccc2c(c1)OCO2	0	0	?	0	0	-
S=C(Nc1cccc(Cl)c1)Nc1cccc2cnccc12	0	45µM	0	0	0	0
Clc1ccc(-n2nnnc2SCc2cn3ccccc3n2)cc1	0	0	?	0	0	0
CNNC(=S)NC1CC2CC1C1C=CCC21 (stereo not given)	0	0	?	0	0	0
Cc1ccc(C(N)=S)c(C)c1	?	0	20µM	0	0	0
COc1ccc(CNS(=O)(=O)c2ccc3c(c2)CC(C)N3C(=O)C2CC2)cc1 (stereo not given)	18µM	0	?	0	0	0
Cc1ccc(-c2nn(-c3ccccc3)cc2/C=N/NC(=O)c2ccc(Br)o2)cc1	4µM	0	2.8µM	0	0	0
CCCCCCCCNS(=O)(=O)CCNCCCC	-	0	-	0	-	-
O=C(COC(=O)c1ccc(Cl)c(S(=O)(=O)N2CCCC2)c1)NC1CCCC1	0	0	0	0	0	0
COc1cc([N+](=O)[O-])cc(/C=N/NC(=O)C(C)Nc2ccccc2C)c1O (stereo not given)	0.5µM	0	0.32µM	0	-	0
Cc1oc(-c2nc3ccccc3n2C)cc1C(=O)c1ccccc1	?	?	11µM	0	0	0
O=C(O)CCc1ccc(-c2cccs2)n1-c1ccc(C(=O)O)cc1	0	71µM	0	0	0	0
CCN=c1scc(-c2ccco2)n1/N=C/c1ccc(OC)c(O)c1	0	0	0	0	0	0
SMILES	VP16 counter	rTrxR1 inhibitor	RORg inh	TrxR1 substrate	GALK inh	Coupling enz
CC(=O)c1cccc(NC(=S)NC(=O)C(C)C)c1	0	?	13µM	0	0	0
O=C(N/N=C/c1ccc2c(c1)OCO2)c1cccnc1	0	0	0	0	0	0
Cc1ccc2cccc(NC(=S)NC(=O)c3ccn(C)n3)c2n1	5.6µM	0	5µM	0	0	0
CCNCc1ccccc1OCc1ccccc1	0	0	0	0	0	0
CCN1C(C(=O)c2ccccc2)=C(OC(=O)COc2ccc(C)cc2)c2ccccc2S1(=O)=O	-	20µM	-	0	-	-
CN(Cc1cc(-c2ccccc2)on1)C(=O)c1cc(COc2c(F)cccc2F)on1	0	0	0	0	0	0
COc1ccc(CN(C(=O)/C=C/C(=O)c2ccc(OC)cc2O)C(C(=O)NC2CCCCC2)c2ccncc2)cc1 (stereo not given)	0	0	0[10 µM]	0	0	0
O=C(COc1ccc(Cl)cc1)NNC(=O)c1ccccn1	?	0	10µM	0	0	0
O=C(CCCOc1ccccc1)Nc1nc2ccccc2[nH]1	0	0	7.1µM	0	0	0
Cc1ccc(NC(=S)NCCc2ccc(S(N)(=O)=O)cc2)c(C)c1	-	0	-	0	-	-
